# Bioassay records from PubChem.
# HttQ103 aggreg: reduces HttQ103-GFP aggregates in PC12 cells | AID 1688 | Potency, µM (top dose mostly 46.1 µM), for the others: at the highest dose activity change, negative = inhibition, most hits filed as inhibitors | PC12 HttQ103-GFP aggregates, Acumen cytometry, 40 h | 1.1% of 220,000 active; active = well fitted curve in the direction sought with a large enough effect; inconclusive = small, poorly fitted or top-dose-only effect, or another doubt; inactive = no such curve, though single readings can be large; an effect the other way counts as inactive or inconclusive; also: potency is read from the fitted curve at half-maximal effect; % is scaled to controls: 0 for no effect and ±100 for the full control effect; nearly all actives have a fitted effect of over 60% in size
#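 Inducible Q103 Huntingtin exon 1–GFP PC12 line, 1500 cells/well in phenol red free DMEM with 5% equine and 5% calf serum. Tebufenozide 100 nM induced expression; compounds titrated; aggregates quantified by cytometry.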
# HPGD block: blocks human HPGD enzyme activity. P15428. purified HPGD, NADH fluorescence kinetic, PGE2 substrate. Potency, µM, for the others: top-dose activity change, negative = inhibition, usual class: inhibitors. 4.3% of 150,000 active. AID 894; also: potency is read from the fitted curve at half-maximal effect; % is scaled to controls: 0 for no effect and ±100 for the full control effect
#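 NADH formation kinetics: reaction with 30 uM PGE2 and 1 mM NAD+ (final), 20 nM enzyme, Tris-HCl pH 8 with Tween 20, after 15 min compound preincubation at room temperature. Fluorescence change, last versus first of five reads.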
# CBFb RUNX1 block: CBF-beta/RUNX1 interaction disruption. Q01196+Q13951. AlphaScreen CBFb-His/RUNX1-biotin binding, biochemical. Potency, µM (titrated, usually from 59.8 µM), inactives show top-dose activity, negative = inhibition, most hits filed as inhibitors. AID 1477. 230,000 tested, under 10 active; active = well fitted curve in the direction sought with a large enough effect; inconclusive = small, poorly fitted or top-dose-only effect, or another doubt; inactive = no such curve, though single readings can be large; an effect the other way counts as inactive or inconclusive; also: % of control where 0% means no effect
# Target sequence (Q01196 whole entry, looked up): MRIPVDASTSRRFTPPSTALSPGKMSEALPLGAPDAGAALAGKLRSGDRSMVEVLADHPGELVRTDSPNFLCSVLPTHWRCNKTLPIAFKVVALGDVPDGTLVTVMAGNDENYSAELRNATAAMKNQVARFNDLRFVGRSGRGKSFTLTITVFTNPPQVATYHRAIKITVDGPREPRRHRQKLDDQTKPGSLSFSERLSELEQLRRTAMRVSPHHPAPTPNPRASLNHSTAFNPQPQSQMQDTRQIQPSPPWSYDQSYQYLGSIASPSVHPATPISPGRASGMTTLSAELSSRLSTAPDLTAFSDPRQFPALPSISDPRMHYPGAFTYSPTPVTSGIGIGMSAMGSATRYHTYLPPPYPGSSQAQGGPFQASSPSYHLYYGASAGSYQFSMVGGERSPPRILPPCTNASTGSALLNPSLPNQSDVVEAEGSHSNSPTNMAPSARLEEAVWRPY
# Target sequence (Q13951 whole entry, looked up): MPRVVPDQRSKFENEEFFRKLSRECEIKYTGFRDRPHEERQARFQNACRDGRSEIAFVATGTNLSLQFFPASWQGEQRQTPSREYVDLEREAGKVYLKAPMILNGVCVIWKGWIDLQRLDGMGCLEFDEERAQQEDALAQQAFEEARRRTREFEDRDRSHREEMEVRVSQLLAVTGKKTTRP
#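 His-tagged CBF-beta and biotinylated RUNX1 (30 nM each) were premixed 20 min at room temperature, exposed to compound for 15 min, then given nickel-chelate and streptavidin AlphaScreen beads (50 ng each). After 90 min, AlphaScreen signal was read.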
# ALDH1A1 inh: inhibitors of human aldehyde dehydrogenase 1A1; P00352; Purified ALDH1A1, NADH fluorescence, propionaldehyde substrate; Potency, µM (doses to about 75.3 µM), for the others: at the highest dose activity, negative = inhibition, most hits filed as inhibitors; 7.3% of 220,000 active;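 also: potency is read from the fitted curve at half-maximal effect; plate controls were no enzyme wells and a reference inhibitor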
# HTT ATP protect: Huntington cell model cytoprotection by ATP luminescence; PC12 HTT-Q103 induced, cytoprotection, ATP luminescence, 40 h; Potency, µM (top dose mostly 56.4 µM), inactives show cytoprotection (ATP increase), most hits filed as activators; 0.14% of 230,000 active; active = well fitted curve in the direction sought with a large enough effect; inconclusive = small, poorly fitted or top-dose-only effect, or another doubt; inactive = no such curve, though single readings can be large; an effect the other way counts as inactive or inconclusive; also: potency is read from the fitted curve at half-maximal effect; % of control where 0% means no effect; nearly all actives have a fitted effect of over 45% in size
#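 Rat PC12, Q103 Htt exon1-GFP fusion, ecdysone promoter; tebufenozide inducer 100 nM final; compound titration; qHTS, 1500 cells/well; ATPlite luminescent read.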
# KDM4E inh: JMJD2E (human) inhibition; JMJD2E catalytic domain, FDH-coupled NADH fluorescence (FDH is formaldehyde dehydrogenase); Potency, µM (series often up to 57.1 µM), without a hit: at the highest dose activity change, negative = inhibition, hits mostly inhibitors; 1.6% of 230,000 active;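 also: potency is read from the fitted curve at half-maximal effect; 0% = wells with enzyme and -100% = buffer wells without enzyme; nearly all actives have a fitted effect of over 50% in size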
# * hit, by the source's call; i = inactive; ? = inconclusive; · = no result given; [ ] = another dose, or the depositor's remark. Shown are actives, neighbours in structure and some others; about 9.8% of the full set was active somewhere. Unless noted, calls follow the shape of the dose curve; as a rule, active = well fitted inhibition curve with a large enough effect (not every such curve was filed as active); inconclusive = small, poorly fitted or top-dose-only effect, or another doubt; inactive = no such curve, though single readings can be large or run the other way.
SMILES,HttQ103 aggreg,HPGD block,CBFb RUNX1 block,ALDH1A1 inh,HTT ATP protect,KDM4E inh
CCOC(=O)C1=C(C)N=c2s/c(=C\c3ccc(OCC(=O)O)cc3)c(=O)n2C1c1ccc(OC(C)C)cc1 (configuration not stated),-3.1%,4.47µM*,-6.4%,7.8%,·,6.2%
Fc1ccccc1CSc1nc2ccccc2[nH]1,11.8%,20µM*,6.4%,12.6µM*,-16.6%[10 µM],9.6%
Cc1ccccc1N1CCN(C(=S)c2ccc(-c3cccc([N+](=O)[O-])c3)o2)CC1,5.5%,·,10.8%,8.91µM*,-46.7%,-8.9%
COc1cc(CNCc2ccccn2)ccc1OCc1ccc(Cl)cc1Cl,3.2%,-7.2%,?,-13.8%,-49.1%,0.9%
O=C(Nc1ccc2c(c1)OCO2)C1CCCCN1S(=O)(=O)c1ccc(F)cc1 (configuration not stated),22.0%,-2.2%,-0.3%,-4.1%,-20.2%[0.074 µM],0.8%
CN(CCO)c1cc(N2CCCCC2)c2nonc2c1[N+](=O)[O-],9.4%,·,21.6%,15.8µM*,-29.5%,-2.4%
CCOC(=O)N1CCN(c2ccc(Cl)cc2)CC1,-2.4%,-10.2%,2.8%,5.3%,17.4%[0.074 µM],3.1%
O=C(Oc1c(Br)cc([N+](=O)[O-])cc1Br)c1cccnc1,35.5µM*,-7.6%,3.6%,1.4%,33.9%[10 µM],-3.8%
Cc1ccc(S(=O)(=O)N2CCCCC2)cc1NC(=O)Cn1c(=O)cnc2ccccc21,-15.1%,·,9.6%,?,-10.4%,?
COc1ccc(Cn2nnnc2C(c2cc3ccc(OC)cc3[nH]c2=O)N2CCC(C)CC2)cc1 (configuration not stated),-18.2%,-7.9%,0.5%,0.891µM*,-9.5%,-6.8%
O=C(OCC(=O)N1CCN(S(=O)(=O)c2ccccc2)CC1)c1ccc([N+](=O)[O-])o1,16.5%,·,1.4%,20µM*,15.6%[10 µM],-22.5%
Cc1cc(CSc2ccccc2)ccc1NC(=O)c1ccc(CN2CCOCC2)cc1,-4.5%,-5.9%,-2.9%,5.7%,-8.2%[0.074 µM],2.1%
CC(C)(C)c1ccc(/C=C/C(=O)Nc2ccc3c(c2)OCCO3)cc1,·,-15.0%,-1.5%,-3.0%,-125.6%,-14.6%
O=C(c1noc2c1CCc1ccccc1-2)N1CCCc2ccccc21,17.8%,-27.4%,8.6%,12.6µM*,12.1%,0.5%
O=c1[nH]cc(N2CCCCCC2)c(=O)[nH]1,11.4%[9.22 µM],·,7.6%,·,9.7%[10 µM],-6.0%
O=C(c1cccc(S(=O)(=O)N2CCCC2)c1)c1cccc(S(=O)(=O)N2CCCC2)c1,11.2µM*,0.7%,3.8%,4.6%,-8.7%[10 µM],-4.3%
Cn1cc(CN2CCC[C@H]2CO)c(-c2cccc(Cl)c2)n1,-2.0%[9.22 µM],·,3.3%,6.0%,15.4%[10 µM],6.4%
CCc1cccc(CC)c1N(COC)C(=O)Cn1nnc2ccccc21,4.4%,-10.0%,5.1%,-5.9%,-1.2%,-0.4%
COC(=O)[C@H]1C[C@@H]1[C@H](NS(=O)(=O)c1ccc(-c2ccccc2)cc1)c1ccccc1,·,-11.6%,-3.3%,-2.1%,10.3%,3.3%
CCOC(=O)OCC1OC(c2ccc(C(C)=O)cc2)C=CC1Oc1ccc(-c2ccccc2)cc1 (configuration not stated),·,·,4.8%[13.1 µM],20.5%[13.5 µM],?,·
COc1ccc(-c2csc3nc(-c4ccccc4)oc(=O)c23)cc1OC,-11.5%[9.22 µM],·,-2.9%,-3.4%,1.9%[10 µM],-7.1%
COc1ccc(S(=O)(=O)Oc2cccc(/C=N/N=C3/NC(=O)C(CC(=O)O)S3)c2)cc1 (configuration not stated),-21.0%[9.22 µM],·,-7.8%,8.91µM*,-13.4%[10 µM],-14.1%
CCCC(=O)c1cc2c(cc1NC(=O)c1ccccc1F)OCCO2,-13.5%,·,13.1%,?,-8.4%,?
CCOC(=O)CS(=O)(=O)c1nc(-c2ccc(F)cc2)cc(C(F)(F)F)n1,?,?,19.2%,?,-4.7%[10 µM],?
Cc1noc(C)c1C1(O)CCCCCCCCCCC1,19.4%,3.1%,13.7%,-3.4%,?,7.8%
SMILES,HttQ103 aggreg,HPGD block,CBFb RUNX1 block,ALDH1A1 inh,HTT ATP protect,KDM4E inh
CCOc1ccc(NC(=S)N2CCN(c3ccc(N4CCOCC4)nn3)CC2)cc1,-10.1%,·,-4.7%,?,18.0%,?
Cc1ccccc1Nc1nnc(SCC2CCCCO2)s1 (configuration not stated),10.0%,-19.0%,2.4%,-0.2%,1.8%[10 µM],-2.1%
COC(=O)/C=c1/sc2nc3ccccc3n2c1=O,0.2%,7.94µM*,2.7%,10µM*,11.0%,-1.0%
CCN=C(NCC)SC1CC(=O)N(c2ccc(OCC)cc2)C1=O (configuration not stated),-11.9%[9.22 µM],·,9.7%,-10.3%,6.2%[10 µM],-5.7%
CC(C)Nc1nnc(SC(C)C(=O)NCc2ccc3c(c2)OCO3)s1 (configuration not stated),14.3%,·,4.7%,6.2%,0.9%[10 µM],2.3%
CN(C)S(=O)(=O)c1cccc(-c2nnc(SCc3cc(Cl)cc4c3OCOC4)n2N)c1,14.5%,7.08µM*,5.6%,25.1µM*,-17.2%[10 µM],?
COc1ccc(NC(=O)CN2CCN(Cc3ccc4c(c3)OCO4)CC2)cc1OC,22.8%,-3.8%,-2.0%,?,-5.5%,-0.5%
O=C(Nc1ccccc1)N1CCN(Cc2ccc(Cl)cc2)CC1,15.8%,·,1.5%,-2.9%,-22.7%,-22.6%
CCOc1ccccc1N1C(=O)CC(Nc2ccc(N3CCOCC3)cc2)C1=O (configuration not stated),5.6%,-16.3%,-3.7%,7.94µM*,1.4%,3.9%
CCOc1ccc(C(=O)CC(Sc2ccc(C)cc2)C(=O)O)cc1 (configuration not stated),?,·,0.5%,1.58µM*,-33.1%[10 µM],-13.4%
CNC(=O)CSc1nnc(C(C)C)n1C,-8.2%[9.22 µM],·,0.1%,1.4%,-1.7%[10 µM],-15.5%
CCN(CC(=O)NC(c1ccccc1)c1ccccc1)Cc1nc2ccccc2c(=O)[nH]1,11.7%,-18.0%,-2.2%,17.8µM*,-36.0%,2.6%
COC(=O)[C@@H]1C[C@@]2(O)[C@H](O)[C@H](O)[C@H](O)C[C@H]2N1Cc1ccc(N2CCN(C)CC2)cc1,·,-16.8%,-1.5%,22.4µM*,-27.2%,?
COC(=O)c1ccc(C2C(C(C)=O)=C(C)Nc3ncnn32)cc1 (configuration not stated),-2.7%,-5.9%,5.4%,11.1%,2.6%,0.0%
O=C(NNS(=O)(=O)c1ccc(F)cc1)c1sccc1-n1cccc1,0.4%,·,-4.3%,-5.4%,17.5%[10 µM],5.8%
COc1ccc(/C=C2\C(=O)N(c3c(Cl)cc(Cl)cc3Cl)N=C2NC(=O)c2cccc([N+](=O)[O-])c2)cc1,24.9%,22.4µM*,4.8%,?,27.0%[10 µM],-0.1%
CN(C)c1ccc(CNC(=O)[C@@]2(C)C=C[C@@H](Cc3ccccc3)N2C)cc1,·,-14.8%,?,20µM*,-6.4%,?
Cc1nc(SC(C(N)=O)c2ccccc2)c(C#N)c(C)c1C (configuration not stated),-5.9%[9.22 µM],·,5.8%,·,-1.3%[10 µM],1.7%
O=c1oc2ccccc2c(O)c1C=NCc1ccccn1,?,?,0.0%,28.2µM*,-9.9%[10 µM],2.9%
